Source: PubChem BioAssay
This is a sample that favours compounds with a hit; in the whole collection about 1.8% have one here.
PfHsp40 yeast = restores yeast growth despite PfHsp40 toxicity. S. cerevisiae expressing PfHsp40, growth rescue, ATP luminescence. growth rescue, % at 12.5 µM. actives 0.68% (n = 340,000); in the data active means growth rescue above about 28%, passing the limit was not always enough;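 further: yeast W303a lacking pdr1 and pdr3 grown in galactose medium; growth measured after three days at 30 °C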
SSB-PriA inh = inhibitors of Klebsiella pneumoniae PriA binding to SSB C-terminal tail; AlphaScreen SSBct-PriA binding, biotinylated peptide; inhibition, % at 33 µM; actives 0.6% (n = 430,000); AID 1272365; in the data active means inhibition mostly above about 37%, no sharp cut-off; inactive means mostly below about 20%;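 further: plate controls were negative control peptide for no effect and reference peptide for full effect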
VHR inh abs = DUSP3 (human) phosphatase inhibition. recombinant VHR phosphatase, pNPP absorbance. AID 1654. P51452. inhibition, % at 13.3 µM. actives 0.52% (n = 290,000); in the data active means inhibition above about 50%
Target sequence (P51452 whole entry, looked up): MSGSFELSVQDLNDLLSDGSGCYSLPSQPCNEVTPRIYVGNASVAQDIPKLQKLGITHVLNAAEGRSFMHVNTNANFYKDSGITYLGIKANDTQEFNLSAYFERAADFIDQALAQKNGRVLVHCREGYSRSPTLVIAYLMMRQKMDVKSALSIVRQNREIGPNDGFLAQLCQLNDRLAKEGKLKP
ugtP null kill = compounds lethal to S. aureus RN4220 ugtP deletion mutant. OD600 growth, 16 h. growth inhibition, % (no concentration beside the values). actives 0.54% (n = 330,000). AID 1259309; in the data active means growth inhibition above about 68%;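 further: plate controls were untreated wells for no effect and antibiotic for full effect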
Mtb hypoxia rep = Mtb hypoxia fluorescent reporter inhibition; AID 1159583; fluorescence inhibition, % (no concentration beside the values); M. tuberculosis hypoxia-regulated fluorescent reporter, fluorescence; actives 0.1% (n = 300,000); in the data active means fluorescence inhibition mostly above about 23%, no sharp cut-off; inactive means mostly below about 17%
RN4220 kill = S. aureus RN4220 growth inhibition. OD600, 16 h. inhibition, % (concentration not given with the values). actives 0.33% (n = 330,000). AID 1259311; in the data active means inhibition above about 85%;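 further: plate controls were untreated cells for no effect and reference antibiotic for full effect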
Numbers without * were called inactive; i = inactive; ? = inconclusive; / = not tested or not shown; + = active, no number; ! = not active in a repeat.

SMILES | PfHsp40 yeast | SSB-PriA inh | VHR inh abs | ugtP null kill | Mtb hypoxia rep | RN4220 kill
O=C(c1ccccc1F)N1CCN(c2cccc(C(F)(F)F)c2)CC1 | 121.5* | -12.9 | 33.4 | 6.3 | 8.2 | 1.7
Cc1cc(C(F)F)nn1CC(=O)NC1CCCC1 | -0.8 | -13.2 | 23.6 | / | / | /
COc1cccc(CN(C)c2nc(-c3cccs3)nc3ccccc23)c1 | 0.8 | -30.3 | 4.7 | 8.0 | 1.8 | 4.7
CN(C)c1ccc(NC2=C(Cl)C(=O)c3ccccc3C2=O)cc1 | ? | 63.6* | -7.8 | 9.4 | 15.8 | 23.9
Clc1ccc(CCNc2nc3ccccc3n3nnnc23)cc1 | 0.6 | -8.3 | 50.0* | 4.4 | -2.0 | 6.5
Cc1cc(C)n2nc(C(=O)N3CCCC(Cc4nc(C5CC5)no4)C3)nc2n1 (stereo unspecified) | / | -22.0 | / | / | / | /
CCC(C)Nc1c([N+](=O)[O-])cc(C)cc1[N+](=O)[O-] (stereo unspecified) | 0.2 | 53.4* | 10.2 | -8.5 | 10.5 | 12.1
COc1ccc(N(CC(=O)NN=Cc2cc(Br)c(C)o2)S(=O)(=O)c2ccc(NC(C)=O)cc2)cc1 | / | -0.6 | / | 11.2 | -12.8 | -2.6
CCCC[N+]1=C(C)C(C)(C)c2ccccc21 | / | -3.0 | / | / | / | /
CCC(=O)N1CCN(c2ccc(Cl)cc2NC(=O)c2ccc([N+](=O)[O-])o2)CC1 | 45.6* | -3.3 | 37.7 | 20.2 | 2.8 | 9.7
CCC(C(=O)NC1C(=O)N2C(C(=O)O)=C(CSc3nnc(C)s3)CSC12)c1ccccc1 (stereo unspecified) | -0.3 | -8.8 | / | 100.2* | / | 100.1*
O=c1c(Cl)nc2cc(Cl)ccc2n1CCNc1ncc(C(F)(F)F)cc1Cl | -1.6 | -1.2 | -8.2 | 95.8* | / | 33.1
Cc1nnc(SCC2=C(C(=O)O)N3C(=O)C(NC(=O)COc4ccc(F)cc4)C3SC2)s1 (stereo unspecified) | 2.6 | -1.3 | / | 96.9* | / | 100.2*
CCC(=O)c1ccc(OCC(=O)Nc2nc(-c3cccnc3)cs2)cc1 | 0.2 | -6.0 | / | -4.7 | -10.2 | 2.0
CCCCn1c(=O)[nH]c(=O)c2c1nc(-c1ccc(CC)c([N+](=O)[O-])c1)n2C | / | / | 37.7 | -68.4 | 3.5 | 1.8
COC(=O)c1ccccc1C(=O)N(CCN(C)C)c1nc2c(C)c(Cl)ccc2s1 | / | 29.0 | / | / | / | /
Cc1ccc(-n2c(SCC(=O)NN=Cc3c(C)nn(-c4ccccc4)c3C)nc3ccccc3c2=O)cc1 | / | -17.0 | / | 1.9 | 0.9 | 0.7
Cc1c(C(=O)NCC(c2ccco2)N(C)C)cccc1[N+](=O)[O-] (stereo unspecified) | / | 0.0 | / | / | / | /
Cc1ccc2c(c1)c(-c1ccccc1)c(-c1ccccc1)n2CC(O)Cn1c(C)nc2ccccc21 (stereo unspecified) | / | -18.0 | / | / | / | /
Cc1csc(NC(=O)CSc2ncc(-c3ccccc3)[nH]2)n1 | -0.6 | 42.0*! | -3.8 | -0.7 | 4.2 | 3.2
CC(=O)c1c2c3c(cccc3n(C)c1=O)C(=O)c1ccccc1-2 | / | 3.1 | 53.9* | 4.9 | -3.0 | 1.6
C#CCOCCOCCOCCNc1nc(N2CCN(C(=O)[C@H]([C@@H](C)CC)n3cc(CCCCN)nn3)CC2)nc(N2CCN(C(=O)[C@H](CCCCN)n3cc(CCCC)nn3)CC2)n1 | 33.0* | 6.7 | / | / | / | /
COCCCN1C(=O)C(=O)C(=C(O)c2ccc(S(=O)(=O)N3CCCCC3)cc2)C1c1ccc(F)cc1 (stereo unspecified) | / | -5.8 | / | / | / | /
COc1cc(Cl)ccc1OCc1cc(C(=O)N2C[C@H]3CC[C@H]2C3)no1 | 0.8 | -8.9 | 53.3* | 0.3 | -1.7 | -1.2
CCCCCCc1cc2cc(-c3nnc(-c4ccccc4O)o3)c(=O)oc2cc1O | 1.3 | -11.3 | 15.3 | 97.4* | -10.1 | 66.8
SMILES | PfHsp40 yeast | SSB-PriA inh | VHR inh abs | ugtP null kill | Mtb hypoxia rep | RN4220 kill
CCCOc1ccc(C(=O)NNC(=S)NC(=O)CC)cc1 | 115.3* | 0.3 | 17.3 | 40.7 | 3.4 | 67.7
O=C(CSc1nnc(-c2cccnc2)o1)c1ccc2c(c1)OCCO2 | / | -9.0 | / | / | / | /
CN=c1scc(-c2cccs2)n1N=Cc1ccc(O)c(O)c1O | / | 60.5 | / | 7.0 | 3.5 | 9.3
O=C(Nc1ccc(Cc2ccncc2)cc1)c1cccc([N+](=O)[O-])c1 | -0.1 | 4.8 | 34.9 | 1.0 | 2.3 | -0.7
Cc1nnsc1C(=O)Nc1ccccc1C(=O)c1ccccc1 | / | 0.0 | / | / | / | /
O=S(=O)(NCCn1ccc(-c2ccncc2)n1)c1ccc2c(c1)CCCC2 | / | -14.0 | / | / | / | /
CC/C(C)=N/Nc1ccc(S(=O)(=O)N2CCCC2)cc1[N+](=O)[O-] | 0.0 | / | 4.6 | / | / | /
O=C(c1cccc2c1OCCO2)N1CCc2nc3ccc(F)cn3c(=O)c2C1 | / | -1.0 | / | / | / | /
O=C(c1cccc(Oc2ccccn2)c1)N1CCN(c2ccccc2F)CC1 | / | -10.0 | / | / | / | /
COc1ccccc1C(C)Nc1ccc(S(=O)(=O)N2CCOCC2)cc1[N+](=O)[O-] (stereo unspecified) | / | 70.2* | / | / | / | /
CCOc1ccccc1NC(=O)CN1CCN(Cc2ccccc2)CC1 | -1.3 | -1.6 | 22.2 | 7.8 | 15.0 | 1.4
Cc1ccc(N=Cc2cc(Cc3ccccc3Cl)cc([N+](=O)[O-])c2O)c(O)c1 | 82.6* | 2.0 | 22.7 | -7.0 | -0.8 | 6.6
CCCCOC(=O)c1ccc(NC(=S)N2CCN(c3ncc4c(=O)c(C(=O)O)cn(CC)c4n3)CC2)cc1 | 0.4 | -9.7 | 25.7 | 100.5* | 2.3 | 100.6*
COc1ccc(NC(=S)N=C(Nc2ccc(C)cc2)c2ccccc2)cc1 | / | 46.0* | / | / | / | /
COc1ccc(C)cc1Nc1n[n+](-c2ccccc2)c(-c2cc(OC)c(OC)cc2Br)s1 | 0.0 | 57.6* | 29.1 | / | / | /
COc1ccc(/C=N/Nc2cc(C)nc3c(C)cccc23)cc1 | -0.1 | / | -3.5 | / | / | /
CC1Oc2ccccc2C=C1/C=N/Nc1ccc(C(=O)O)cc1 (stereo unspecified) | 341.7* | i | 21.3 | / | / | /
Cc1ccccc1Nc1ccc(S(=O)(=O)N2CCOCC2)cc1[N+](=O)[O-] | 0.2 | -4.8 | 5.7 | 3.6 | 1.4 | 3.8
COc1cnc(-c2ccccn2)[nH]c1=O | -2.0 | 144.0*! | -13.8 | 6.5 | 8.1 | 4.1
CCc1ccccc1OCC(=O)Nc1nc(-c2cccnc2)cs1 | 237.5* | 5.8 | 4.2 | 74.0 | 7.1 | 56.0
COc1ccc(NC(=S)N(CCc2c(C)[nH]c3ccc(C)cc23)Cc2ccco2)cc1 | 0.2 | -9.4 | 3.9 | / | / | /
O=C(COc1ccccc1Cl)Nc1nnc(S(=O)(=O)N2CCCC2)s1 | 0.6 | 85.0* | 17.3 | 14.0 | 6.1 | 0.5
O=C(NNC(=O)C1CC(=O)N(Cc2ccccc2)C1)c1ccc(Br)cc1 (stereo unspecified) | 1.4 | -6.4 | 57.1* | 14.4 | -2.7 | 3.1
CC(C)Cn1[nH]c2c3c(ccc2c1=O)C(=O)c1ccccc1C3=O | 0.6 | 7.0 | 4.9 | 85.5* | -3.4 | 89.0*
Cc1ccccc1-c1noc(-c2ccc(O)cc2)n1 | 128.7* | -17.1 | 8.2 | 1.7 | 2.4 | 1.2
SMILES | PfHsp40 yeast | SSB-PriA inh | VHR inh abs | ugtP null kill | Mtb hypoxia rep | RN4220 kill
Cc1csc(=O)n1CC(=O)Nc1nc(-c2ccccn2)cs1 | / | 107.0* | / | / | / | /
CC1(c2ccccc2)CC(C)(C)N2C(=O)C(=O)c3cccc1c32 (stereo unspecified) | 0.1 | 1.9 | -7.5 | / | / | /
CCN1CCN(c2cc(N3CCc4ccccc4C3)c([N+](=O)[O-])cc2F)CC1 | / | 83.2* | / | / | / | /
O=C(c1cc2nc(-c3ccc(F)cc3)cc(C(F)(F)F)n2n1)N1CCCCC1c1cccnc1 (stereo unspecified) | -0.6 | -2.3 | 20.6 | + | -7.8 | 86.4
O=C(CSc1ccccc1Cl)N1CCC(c2nc3ccccc3s2)CC1 | -0.9 | -20.5 | 31.9 | 97.2* | / | 95.9*
CCN1/C(=C/c2ccc3cc(C)cc(C)c3[n+]2CC)Sc2cc(C)ccc21 | -6.2 | 50.7 | 23.4 | 99.6* | / | 99.6*
O=C(Nc1nc(-c2ccccn2)cs1)C1CC1c1ccccc1Cl (stereo unspecified) | / | 48.2 | / | / | / | /
